High-throughput results from PubChem BioAssay.
In the library only some 11% were active in any assay of this set; here they are far more common.
BAZ2B block: inhibitors of human BAZ2B bromodomain | Potency, µM (series often up to 114 µM), usual class: inhibitors | AlphaScreen BAZ2B-H3K14Ac peptide displacement | actives 4.4% (n = 360,000) | AID 504333; further: nearly all actives have a fitted effect of over 60% in size
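AlphaScreen displacement of biotin-H3(5-23)K14Ac peptide (50 nM final) from BAZ2B (50 nM final) in PBS pH 7.4, 0.01% Tween-20; complex preformed 30 min RT, then compounds (top 110 uM) 30 min RT, beads 20 min dark.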
HP1b chromo inh: HP1-beta chromodomain-methylated histone interaction inhibition | Potency, µM (titrated, usually from 114 µM), most hits filed as inhibitors | actives 0.56% (n = 390,000) | AID 540317 | P83916 | AlphaScreen HP1-beta / biotin-H3K9me3 peptide binding; further: nearly all actives have a fitted effect of over 70% in size
Target sequence (P83916 whole entry, looked up): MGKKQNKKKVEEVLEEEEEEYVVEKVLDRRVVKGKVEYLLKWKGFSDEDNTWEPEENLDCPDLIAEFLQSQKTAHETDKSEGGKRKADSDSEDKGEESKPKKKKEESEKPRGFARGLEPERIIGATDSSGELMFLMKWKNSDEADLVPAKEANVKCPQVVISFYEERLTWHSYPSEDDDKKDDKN
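HP1-beta protein (50 nM final) preincubated 30 min at room temperature with biotinylated H3(1-18)K9me3 peptide (50 nM) in PBS pH 7.4, 0.01% Tween-20, then compound added for 30 min. AlphaScreen streptavidin donor/nickel chelate acceptor beads (10 ug/mL final), 30 min dark, luminescence read.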
JMJD2A Tudor inh: blocks the human JMJD2A Tudor domain; O75164; AlphaScreen JMJD2A-Tudor / H3K4me3 peptide binding; Potency, µM (doses to about 114 µM), usual class: inhibitors; actives 4.4% (n = 390,000); further: nearly all actives have a fitted effect of over 50% in size
L3MBTL1 block: blocks human L3MBTL1 | Q9Y468 | AlphaScreen L3MBTL1–H3K9me1 peptide binding | Potency, µM (series often up to 57.1 µM), usual class: inhibitors | actives 0.66% (n = 230,000) | AID 485360; further: nearly all actives have a fitted effect of over 60% in size
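First, the protein-peptide complex forms for 30 min at room temperature (L3MBTL1 50 nM, biotinylated H3K9me1 peptide 75 nM). Next, compounds are pin-transferred and incubated 30 min. Finally, AlphaScreen beads are added and read after 30 min.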
G9a block: inhibitors of human histone lysine methyltransferase G9a; Q96KQ7; G9a H3K9 monomethylation, AlphaScreen, 2 h; Potency, µM (highest dose often 102 µM), usual class: inhibitors; actives 8.8% (n = 350,000); further: nearly all actives have a fitted effect of over 75% in size
Target sequence (Q96KQ7 913-1193 limits assumed): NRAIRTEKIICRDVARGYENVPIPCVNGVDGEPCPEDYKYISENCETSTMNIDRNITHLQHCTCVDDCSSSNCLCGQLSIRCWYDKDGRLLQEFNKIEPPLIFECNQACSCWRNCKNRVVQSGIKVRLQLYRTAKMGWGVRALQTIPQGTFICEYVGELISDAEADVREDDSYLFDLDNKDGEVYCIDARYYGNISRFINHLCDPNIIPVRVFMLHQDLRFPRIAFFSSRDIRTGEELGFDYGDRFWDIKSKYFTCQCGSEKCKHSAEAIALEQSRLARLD
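Chemiluminescent proximity detection of H3K9 monomethylation, read after 10 min bead incubation in the dark. Reaction: 20 nM G9a, 500 nM biotin-H3K9 peptide, 20 uM SAM cofactor, 2 h, room temperature, following 15 min enzyme-compound preincubation.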
Numbers stand for hits; n = inactive; u = inconclusive; x = no result given; [ ] = another dose, or the depositor's remark. The call rests on the fitted dose curve; in most records, active means well fitted inhibition curve with a large enough effect; inconclusive means small, poorly fitted or top-dose-only effect; inactive means no such curve, though single readings can be large or run the other way.

SMILES	BAZ2B block	HP1b chromo inh	JMJD2A Tudor inh	L3MBTL1 block	G9a block
O=S(=O)(NCCS(=O)(=O)N1CCN(c2ccccc2F)CC1)c1ccc(Cl)cc1	n	n	n	x	n
CCCCN(CC)C(=O)CSc1nc2n[nH]c(C)c2c(=N)n1-c1cccc(OC)c1	n	n	u	x	n
COC(=O)c1sccc1N/C=C(\C#N)S(=O)(=O)C(C)(C)C	n	n	79µM	n	n
COc1nccnc1NS(=O)(=O)c1ccc(NC(=S)NC(=O)c2ccc(F)c(F)c2)cc1	u	n	n	n	50.1µM
CN1CC(c2ccccn2)C2(SC(=S)N(Cc3ccccc3)C2=O)C12C(=O)Nc1ccccc12 (stereo unspecified)	14.1µM	u	22.4µM	u	x
COc1ccc(-n2c(C)cc(/C=C3\SC(=O)NC3=O)c2C)cc1	n	n	u	x	22.4µM
CC(C)CC(=O)NC(c1cccs1)c1ccc2cccnc2c1O (stereo unspecified)	n	n	50µM	n	n
COc1ccc(-n2nc(C(=O)NCC(=O)N3CCN(c4ccccc4OC)CC3)c3ccccc3c2=O)cc1OC	n	n	n	x	n
CCN(CC)c1ccc(N=Cc2cc(Br)ccc2O)cc1	n	n	39.8µM	x	14.1µM
CN1\C(=C/C=C/C=C/C=[N+](C)C)C(C)(C)c2ccccc21	11µM	u	50µM	u	11µM
CCOc1ccccc1NC(=O)CSc1nccn1-c1ccccc1	50.1µM	n	n	n	u
CCc1ccc(-c2nc(CS(=O)CC(=O)NCCc3ccccc3)c(C)o2)cc1 (stereo unspecified)	n	n	n	x	79µM
O=C(NCCN1CCOCC1)C1CCN(Cc2ccccc2O)CC1	45µM	u	1.4µM	x	22µM
CCN(CC)CCNC(=O)C1CCN(c2cc(C)nc3c(-c4ccc(Cl)cc4)c(C)nn23)CC1	n	n	n	x	n
COC(=O)c1ccc(NC(=S)N2CCN(C(=O)c3ccco3)CC2)cc1	n	n	n	x	32µM
COc1ccc(S(=O)(=O)NC2CCc3ccccc32)cc1OC (stereo unspecified)	n	n	n	x	n
O=C(c1ccc(NC(=S)NCc2ccco2)cc1)N1CCCCC1	n	n	n	n	50µM
Cc1ccc(NC(=O)c2ccc(NCCN)c([N+](=O)[O-])c2)cc1	n	n	n	n	n
COc1ccc(C(=O)CC(=O)C(=O)Nc2ccccc2)cc1	71µM	n	n	x	n
CCC(CO)Oc1cc(NCc2ccc(Cl)cc2Cl)c2ncn(C(C)C)c2c1 (stereo unspecified)	x	n	39.8µM	n	x
CC(=O)Nc1ccc(C2Nc3c(C)cc(C)cc3-c3cc(C)nn32)cc1 (stereo unspecified)	n	n	n	x	n
COc1ccc(N=N/C(=C\O)C(=O)c2cccs2)cc1	11.2µM	u	15.8µM	u	20µM
CCCCNC(=O)O[C@@H]1C[C@H]2CCCC(=O)N3CC[C@@H](C1)[C@@H]23	n	n	n	n	n
Cc1ccc(-c2onc(C)c2C)cc1S(=O)(=O)NCc1cccs1	n	n	n	x	n
CC(C)(C)c1ccc(C(=O)N2CC(=O)Nc3ccc(F)cc3C2c2ccc(F)cc2)cc1 (stereo unspecified)	n	n	n	x	n
SMILES	BAZ2B block	HP1b chromo inh	JMJD2A Tudor inh	L3MBTL1 block	G9a block
CCOc1ccccc1NC(=O)Cn1c(=O)n(Cc2ccc(OC)cc2)c(=O)c2oc3ccccc3c21	n	n	n	x	n
Cc1cc(=O)n(Cc2cccc(F)c2)c2c1c(C)nn2-c1cccc(F)c1	n	n	n	x	n
COc1ccc(Nc2nnc(SCC(=O)NC3CCS(=O)(=O)C3)s2)cc1 (stereo unspecified)	n	n	n	n	14µM
Cc1cc(=O)n(C)c(=O)n1CCCCCCOc1cccc([N+](=O)[O-])c1	n	n	n	n	n
NC(=O)CC(NC(=O)c1ccccc1)c1ccc(NCCc2ccc(Cl)cc2)c([N+](=O)[O-])c1 (stereo unspecified)	n	n	n	x	n
Cc1cccc(CCNC(=O)c2ccc(CSCc3cccc(Cl)c3)o2)c1	n	n	n	x	n
C/C(=N\NC(=O)CC#N)C1COc2ccccc2O1 (stereo unspecified)	n	n	u	n	n
Fc1ccc2nc(Nc3nc4cc5c(cc4s3)OCO5)sc2c1	n	n	n	n	n
CCCCn1c(N)c(N(CCOC)C(=O)COC(=O)/C=C/c2ccc(Br)cc2)c(=O)[nH]c1=O	n	n	n	x	u
CCc1nnc(NC(=O)CN2C(=O)c3ccccc3S2(=O)=O)s1	n	n	n	x	n
COc1cc(OC)c(OC)cc1/C=C1\CCC(C2CCCC2)C1=O (stereo unspecified)	25µM	n	u	n	u
O=C(Cc1ccc(Br)cc1)Nc1ncc([N+](=O)[O-])s1	50.1µM	n	n	x	28.2µM
O=C(Cc1ccccc1F)OCC(=O)N1CCN(C(=O)c2ccco2)CC1	n	n	n	n	n
CC1(C)C[C@@H]1C(=O)N/C(=C\CCCCSC[C@H](N)C(=O)O)C(=O)O	n	n	n	n	n[12.7 µM]
Cc1c(C(=O)OCC(=O)NCc2ccco2)cccc1[N+](=O)[O-]	50µM	n	u	n	n
Cc1ccc(-c2[nH]c3cc(C(=O)NCCCn4ccnc4)ccc3c(=O)c2O)cc1	56µM	n	n	x	n
COc1cc(CN(C(=O)c2ccc(C)cc2)c2ccccn2)cc(OC)c1OC	n	n	n	x	n
CC(N)(Cc1ccc(O)c(O)c1)C(=O)O (stereo unspecified)	x	x	x	x	0.947µM
COP(=O)(OC)c1ccc(NCc2cc(O)ccc2O)cc1	x	u	3.5µM	x	x
COc1ccccc1CN(C)C(=O)COC(=O)c1cc(C)oc1C	n	n	n	n	45µM
COc1ccccc1NC(=O)c1sc2nc(-c3ccco3)ccc2c1N	n	n	n	x	2.51µM
COc1ccc(-c2cc3ccccc3n2CC(O)CN2CCC(C)CC2)cc1 (stereo unspecified)	50µM	u	18µM	x	u
CCCCn1cc(S(=O)(=O)c2ccc(C)c(C)c2)c(=O)c2cc(F)c(N(CC)CC)cc21	n	n	n	x	n
CCN(CC)c1ccc2c(c1)CCCN2	44.7µM	x	x	n	1.78µM
Cc1ccc(C)c(N2CCN(Cc3nnc(-c4ccc5c(c4)OCO5)o3)CC2)c1	n	n	u	x	n
COc1cc(CC2C(=O)Nc3ccccc32)cc(C)c1O (stereo unspecified)	n	n	n	x	35µM
CN(C)/C=C/C(=O)c1ccc(Br)cc1	n	n	n	n	n
